Measurements from PubChem BioAssay (NCI).
Compounds without any hit were thinned out: in the full panel of roughly 79,000, 15% have a hit. Active and inactive are the calls of the source. Cut-off read from the data, not from the text of the source: active = growth inhibition above about 70%; inactive = the rest.

What was measured:
[1] = NCI Yeast Anticancer Drug Screen. Data for the rad50 strain (AID 155);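 note: 0% = growth of vehicle-only cultures of the same strain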; settings: S. cerevisiae rad50 strain growth inhibition, hits give high values
How it was run: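 Growth of the mutant yeast was measured after compound exposure and referenced to vehicle-treated cultures.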

[2] = NCI Yeast Anticancer Drug Screen. Data for the mec2-1 strain (AID 157); settings: S. cerevisiae mec2-1 strain, hits give high values
How it was run: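 Yeast mec2-1 mutant treated with compound. Readout: growth inhibition vs vehicle controls.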

[3] = NCI Yeast Anticancer Drug Screen. Data for the sgs1 mgt1 strain (AID 161);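 note: 0% = growth of cultures given vehicle only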; settings: S. cerevisiae sgs1 mgt1 strain, hits give high values
How it was run: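 Test agents were incubated with a DNA-repair-mutant yeast strain. Growth was then read and compared against vehicle-treated controls.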

[4] = NCI Yeast Anticancer Drug Screen. Data for the cln2 rad14 strain (AID 165);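 note: 0% = growth equal to vehicle treated cultures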; settings: S. cerevisiae cln2 rad14 strain, hits give high values
How it was run: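 cln2 rad14 yeast strain; compound exposure; growth inhibition read vs vehicle controls.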

[5] = NCI Yeast Anticancer Drug Screen. Data for the bub3 strain (AID 167); settings: S. cerevisiae bub3 mutant strain, hits give high values
How it was run: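 Whole-cell yeast assay. The mutant strain was incubated with compounds, and growth inhibition was determined by comparison with vehicle-treated cells.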

[6] = NCI Yeast Anticancer Drug Screen. Data for the mlh1 rad18 strain (AID 175); settings: S. cerevisiae mlh1 rad18 strain growth inhibition, hits give high values
How it was run: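 Yeast w/ defined DNA-repair lesions; compound exposure; growth vs vehicle controls → % inhibition.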

[7] = at 5.0 µM (retest, dose inferred, filed as 0.5)
[8] = at 50.0 µM (retest, dose inferred, filed as 5.0)

Measured: growth inhibition

CN(C)c1ccc(/C=C/c2ccnc3ccccc23)cc1Cl
inactive: [1]; [7] 23% | [1]; at 50.0 µM -10.1% | [2]; [7] 4% | [2]; at 50.0 µM -4.1% | [3]; [7] 0% | [3]; at 50.0 µM 66.8% | [4]; [7] -6% | [4]; at 50.0 µM -12.6% | [5]; [7] 2% | [5]; at 50.0 µM 29.4% | [6]; [7] -3% | [6]; at 50.0 µM 5.25%
active: [1]; [8] 95% | [2]; [8] 97% | [3]; [8] 97% | [4]; [8] 94% | [5]; [8] 97% | [6]; [8] 95%

Nc1cccc2cccnc12
inactive: [1]; [7] 31% | [2]; [7] 8% | [2]; [8] 14% | [2]; at 50.0 µM 27% | [3]; [7] 18% | [3]; [8] 48% | [4]; [7] 4% | [4]; [8] 6% | [4]; at 50.0 µM 18.4% | [5]; [7] -3% | [5]; [8] -4% | [5]; at 50.0 µM 12.6% | [6]; [7] 29% | [6]; [8] 66%
active: [1]; [8] 72% | [1]; at 50.0 µM 89.3% | [3]; at 50.0 µM 78.4% | [6]; at 50.0 µM 91%

Cc1cc(N(CCOS(C)(=O)=O)CCOS(C)(=O)=O)ccc1C=Nc1ccccc1C(=O)O
active: [1]; [8] 76% | [1]; at 50.0 µM 83.5% | [2]; at 50.0 µM 74.3% | [3]; at 50.0 µM 79.8% | [6]; [8] 91% | [6]; at 50.0 µM 95.1%
inactive: [1]; [7] 7% | [2]; [7] 15% | [2]; [8] 66% | [3]; [7] 4% | [3]; [8] 62% | [4]; [7] 4% | [4]; [8] 57% | [4]; at 50.0 µM 68.2% | [5]; [7] -2% | [5]; [8] 31% | [5]; at 50.0 µM 38.5% | [6]; [7] 28%

C/C=C(\C)CC/C=C/CO[Si](C)(C)C(C)(C)C
inactive: [1]; [7] -19% | [1]; [8] -19% | [1]; at 50.0 µM -4.15% | [2]; [7] -2% | [2]; [8] -19% | [2]; at 50.0 µM 8.7% | [3]; [7] -13% | [3]; [8] 13% | [3]; at 50.0 µM 5.25% | [4]; [7] 11% | [4]; [8] -4% | [4]; at 50.0 µM 53.6% | [5]; [7] 7% | [5]; [8] -11% | [5]; at 50.0 µM 2.8% | [6]; [7] -16% | [6]; [8] -8% | [6]; at 50.0 µM 5.75%

N#CC(Br)(C#N)Cc1ccccc1
active: [1]; [8] 100% | [1]; at 50.0 µM 98.8% | [2]; [8] 100% | [2]; at 50.0 µM 99.6% | [3]; [8] 90% | [3]; at 50.0 µM 99.1% | [4]; [8] 99% | [4]; at 50.0 µM 99.2% | [5]; [8] 100% | [5]; at 50.0 µM 99.5% | [6]; [8] 100% | [6]; at 50.0 µM 99.3%
inactive: [1]; [7] 1% | [2]; [7] 8% | [3]; [7] -11% | [4]; [7] -10% | [5]; [7] 9% | [6]; [7] -10%

CCN(c1ccc(C=O)cc1)c1ccc([N+](=O)[O-])cc1[N+](=O)[O-]
active: [3]; [8] 70% | [3]; at 50.0 µM 74%
inactive: [1]; [7] 3% | [1]; [8] 33% | [1]; at 50.0 µM 50.5% | [2]; [7] -1% | [2]; [8] 30% | [2]; at 50.0 µM 26.2% | [3]; [7] 3% | [4]; [7] 1% | [4]; [8] 11% | [4]; at 50.0 µM 18.2% | [5]; [7] 2% | [5]; [8] 23% | [5]; at 50.0 µM 7.85% | [6]; [7] 8% | [6]; [8] 59% | [6]; at 50.0 µM 38.7%

Cc1cc(=O)n(-c2ccc(F)cc2)n1C
inactive: [1]; [7] 1% | [1]; [8] 0% | [1]; at 50.0 µM 30.9% | [2]; [7] -6% | [2]; [8] 1% | [2]; at 50.0 µM -5.7% | [3]; [7] 0% | [3]; [8] 2% | [3]; at 50.0 µM 31.7% | [4]; [7] 3% | [4]; [8] 15% | [4]; at 50.0 µM 22.9% | [5]; [7] 0% | [5]; [8] -2% | [5]; at 50.0 µM 25.4% | [6]; [7] 2% | [6]; [8] -16% | [6]; at 50.0 µM -23.6%

Oc1ccccc1C1C=C(c2ccccc2)NC(N2CCCCC2)=C1c1nc2ccccc2[nH]1 (centres undefined)
inactive: [1]; [7] -9% | [1]; [8] -11% | [1]; at 50.0 µM 18.1% | [2]; [7] -9% | [2]; [8] -13% | [2]; at 50.0 µM -5.15% | [3]; [7] -9% | [3]; [8] -10% | [3]; at 50.0 µM 5.05% | [4]; [7] -22% | [4]; [8] -14% | [4]; at 50.0 µM 40% | [5]; [7] -13% | [5]; [8] 6% | [5]; at 50.0 µM 29.4% | [6]; [7] 2% | [6]; [8] -2% | [6]; at 50.0 µM 9.4%
